Screens as filed in PubChem.
Most compounds without a hit are left out; they make up all but 3% or so of the library.
Sm TGR inh: S. mansoni TGR enzyme inhibition | Potency, µM (highest dose often 114 µM), for inactives: top-dose activity change, negative = inhibition, most hits filed as inhibitors | 360,000 tested, 3% active | purified TGR, DTNB reduction, TNB absorbance 405 nm; active means well fitted inhibition curve with a large enough effect; inconclusive means small, poorly fitted or top-dose-only effect; inactive means no such curve, though single readings can be large or run the other way; further: on the % scale 0 is the no-effect control and ±100 the full control effect; nearly all actives have a fitted effect of over 60% in size
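TGR 20 nM + NADPH 100 uM (dispensed conc.), cpd preinc 15 min RT; start with NADPH (500 uM addition) then DTNB (15 mM addition). Kinetic TNB absorbance, 405 nm filter. Four-parameter Hill fit across titration.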
SARS PLpro yeast: inhibitors of SARS-CoV papain-like protease in yeast. S. cerevisiae expressing SARS-CoV PLpro, growth rescue. Potency, µM (doses to about 32.9 µM), for the others: at the top dose activity, positive = growth rescue, hits mostly activators. 330,000 tested, 0.19% active; calls by dose curve; further: 0% is about no effect; nearly all actives have a fitted effect of over 55% in size
* marks the source's active call; other numbers are inactive results; ? = inconclusive; nt = no result shown. Potency means the concentration at half of the fitted maximal effect.

SMILES | Sm TGR inh | SARS PLpro yeast
Cc1c(NC(=O)c2ccc(-c3cccc([N+](=O)[O-])c3)o2)cccc1-c1nc2cc(Cl)ccc2o1 | 35.5µM* | nt
Clc1cccc(CSc2nncn3c2cc2sccc23)c1 | 1.4% | nt
CCN(Cc1ccccc1)C(=O)c1cc2c(OC)c(OC)c(OC)cc2[nH]1 | 35.5µM* | 4.4%
CCC(=O)OC1(C)C(=O)C2=COC(c3ccc(OC)cc3)=CC2=C(Br)C1=O (centres undefined) | 11.2µM* | 6.5%
CCSc1ccc([C@@H]2[C@@H]3C(=O)N(CC)C(=O)[C@@H]3[C@]3(C(=O)OC)CCCN23)cc1 | 35.5µM* | -5.7%
CN1CCN(/N=C/c2nc(-c3ccc(Cl)cc3)n3ccccc23)CC1 | ? | -0.1%
O=C(Nc1sc2c(c1C(=O)O)CCC2)c1ccccc1 | -3.5% | 3.5%
Cc1ccc(C(=O)Oc2oc(-c3ccccc3)nc2C=Nc2ccc(N(C)C)cc2)cc1 | ? | -0.7%
O=C(Nc1cccnc1)c1ccc(-c2ccc(Cl)cc2)o1 | 31.6µM* | -9.6%
CCOc1ccc2[nH]c(=O)c(CN(Cc3ccco3)Cc3nnnn3Cc3ccccc3)cc2c1 | 22.4µM* | -3.9%
COc1ccc(S(=O)(=O)CCC(=O)Nc2c(C)cccc2C)cc1 | 39.8µM* | 1.9%
COc1ccc(N2C(=O)CC(N3CCN(c4ccc(Cl)cc4)CC3)C2=O)cc1 (centres undefined) | 44.7µM* | 2.7%
CC1CCN(CC(=O)Nc2ccc(C(=O)N3CCCCC3)cc2)CC1 | 1.7% | 3.8%
COc1cccc(CNc2cccc3cccnc23)c1O | -6.5% | -23.0%
O=c1c(C(c2ccc(Cl)cc2)c2c(O)nc3n(c2=O)CCS3)c(O)nc2n1CCS2 | -0.6% | 2.8%
O=C(/C=C/c1ccco1)NC(=S)Nc1ccccc1O | 10µM* | 8.8%
COc1ccc(N(C)C(=O)NCc2noc3ccc(C)cc23)c(OC)c1 | 9.0% | nt
O=C(COC(=O)C1CC(=O)N(Cc2ccco2)C1)Nc1ccccc1[N+](=O)[O-] (centres undefined) | -1.2% | 5.7%
CCOc1ccc(N=Cc2ccc3ccccc3c2)cc1 | 5.4% | 1.6%
COc1ccc(N2C(=O)CC(N3CCN(S(=O)(=O)c4ccc(Cl)cc4)CC3)C2=O)cc1 (centres undefined) | -1.4% | -1.6%
Cn1nnnc1SCC(=O)NCC(=O)c1ccccc1 | 20µM* | 5.8%
Cc1cc(C)cc(-n2ccnc2SCC(=O)Nc2ccc(C)c(Cl)c2)c1 | -0.2% | nt
COc1ccc(/C=N/NC(=O)c2ccco2)cc1Cn1nc(C)c([N+](=O)[O-])c1C | 2.6% | 0.7%
O=C(Nc1c2c(nn1-c1ccccc1)CS(=O)(=O)C2)c1ccco1 | -0.5% | ?
COC(=O)[C@@H]1C[C@@]2(O)[C@@H](O)[C@@H](O)[C@@H](O)C[C@H]2N1Cc1ccc(Cl)cc1 | 39.8µM* | 5.8%
SMILES | Sm TGR inh | SARS PLpro yeast
O=C(CSc1nc2ccccc2n1CC(=O)Nc1ccc(F)cc1F)Nc1ccc(F)cc1 | -20.4% | nt
CCCn1c(CC)nc([N+](=O)[O-])c1Sc1ccc(F)cc1 | 44.7µM* | 4.9%
O=C(Nc1ccccc1Cl)C1CCN(c2nc3ccccc3nc2C(F)(F)F)CC1 | 1.1% | nt
CCOC(=O)c1cc(NC(=O)c2ccccc2)c(=O)n2c1oc1ccc(Cl)cc12 | 6.0% | nt
Cc1ccnc(NCc2cccc3ccccc23)c1 | -23.4% | -2.5%
CCN(CC)c1nc2ccccc2nc1C(=O)Nc1ccc(C(C)=O)cc1 | -7.3% | nt
Cc1[nH]c(=O)[nH]c(=O)c1/C=N/NC(=O)[C@H](C)N | 50.1µM* | -0.5%
COc1ccc(CCNC(=O)c2ccc3c(c2)CCN3S(=O)(=O)c2ccccc2)cc1 | 4.1% | nt
CC(=O)OCC#CCSc1nc2ccccc2n1C | 3.5% | 22.4µM*
COc1ccccc1C1C2C(=O)N(c3ccccc3)C(=O)C2ON1c1ccccc1 (centres undefined) | -2.3% | -5.6%
Cc1ccc(CNC(=O)c2nnn(Cc3ccc(F)cc3)c2N)cc1 | 1.3% | nt
CCCc1ccc(OC(C)c2nc(-c3ccc(-n4cccc4)cc3)no2)cc1 (centres undefined) | 8.6% | nt
CCN1C(=O)[C@H]2[C@@H](c3ccc(-c4ccc(OC)cc4)c(OC)c3)N[C@@](C)(C(=O)OC)[C@H]2C1=O | -30.0% | -3.4%
Cc1ccc(-c2csc(NC(=O)C3CC(=O)N(Cc4ccco4)C3)n2)cc1 (centres undefined) | ? | 20.8%
COc1cccc(Cn2c(CNS(=O)(=O)c3ccc4c(c3)CCCC4)nc3cccnc32)c1 | -2.4% | nt
Cc1nn(CC(=O)N2c3ccccc3NC(=O)C2(C)C)c(C)c1[N+](=O)[O-] | -12.5% | -3.9%
O=C(NCc1ccc(Cl)cc1)C1(c2cccs2)CCOCC1 | 16.5% | nt
Cc1cc(C)c(OCC(=O)N(Cc2ccc(N(C)C)cc2)Cc2ccco2)c(C)c1 | 1.2% | nt
COc1ccc(NC(=O)c2ccco2)cn1 | -6.3% | -0.4%
O=C(COC(=O)C1CC(=O)N(Cc2ccco2)C1)c1ccc(OC(=O)c2ccccc2)cc1 (centres undefined) | 25.1µM* | -17.3%
CC(=O)c1cccc(NC(=O)CN2C(=O)CCc3cc(S(=O)(=O)N4CCCCC4)ccc32)c1 | -8.4% | nt
Cn1c(=O)oc2cc(S(=O)(=O)CCC(=O)N3CCN(c4ccccc4F)CC3)ccc21 | -14.5% | -1.0%
CCN(CC(=O)Nc1cc(Cl)ccc1C)C(=O)C1COc2ccccc2O1 (centres undefined) | 20µM* | -3.0%
Cc1ccc(/C=N/Nc2cc(C)nc(N3CCOCC3)n2)cc1 | 3.1% | -0.1%
Cc1ccc(S(=O)(=O)c2nc(-c3ccc(F)cc3)oc2N2CCN(c3ccccc3)CC2)cc1 | -1.0% | nt
SMILES | Sm TGR inh | SARS PLpro yeast
COc1ccc2c(c1)c1c(c(=O)n(-c3ccc(C)cc3)c(=O)n1CC(=O)c1ccc(Cl)cc1)n2C | 1.2% | nt
Cc1ccccc1-n1nc2c(c1NC(=O)c1ccco1)CS(=O)(=O)C2 | 44.7µM* | -5.2%
O=C(/C=C/c1ccco1)NC(=S)Nc1ccccn1 | 8.91µM* | -6.2%
O=C1CC(c2ccccc2)Sc2nc3ccccc3n21 (centres undefined) | 7.2% | -10.8%
O=C(NC(=S)Nc1ccccc1)c1csnn1 | 14.1µM* | -7.6%
COc1cc(CNc2cccc3[nH]c(C(F)(F)F)nc23)cc(OC)c1 | 22.4µM* | 1.9%
Cc1ccccc1OCC(=O)N(Cc1ccco1)c1c(N)n(Cc2ccccc2)c(=O)[nH]c1=O | 44.7µM* | -0.1%
O=C(CC1Oc2ccccc2NC1=O)NC1CCCC1 (centres undefined) | 3.3% | -9.6%
Cc1cc(N2CCN(C)CC2)nc2ccc(NC(=O)Nc3cccc(Cl)c3)cc12 | -2.1% | nt
COC(=O)c1ccc(C2CC(=O)Nc3c2c(C)nn3-c2nc(C)cc(C)n2)cc1 (centres undefined) | 0.4% | nt
CCc1cc2cc(C)c(C)cc2nc1SCC(=O)NNC(=O)c1ccco1 | -17.6% | -1.9%
CC(C)c1ccc(NC(=O)CS(=O)(=O)c2cccc3nsnc23)cc1 | 1.1% | nt
CC(=O)Nc1cccc(C(=O)Nc2cccc(S(=O)(=O)NCc3ccco3)c2)c1 | -17.0% | 4.3%
COC(=O)C1=C(c2ccc(C(C)=O)cc2)C[C@@H]2CC[C@H]1N2C | -7.1% | 0.8%
O=C(N/N=C/c1c(O)ccc2ccccc12)c1cccc(C(F)(F)F)c1 | 5.2% | 3.98µM*
Cc1nnc(NC(=O)CSc2ccc(-c3ccco3)nn2)s1 | 14.1µM* | -5.8%
COc1cccc(C2c3c(-c4ccccc4O)n[nH]c3C(=O)N2CCc2ccc(OC)c(OC)c2)c1 (centres undefined) | 1.2% | nt
Cc1ccc(S(=O)(=O)NNC(=O)C(=O)NNS(=O)(=O)c2ccc(C)cc2)cc1 | 0.3% | -3.6%
